# Whole data set: some 25,000 sequences, median “ln(normalized median fluorescence intensity)” near 9.3, cut for the highest 2% near 10. The sample holds the highest values, similar sequences and a random draw of the others, so the mix is not that of the screen.
# Tested on: PF3D7_0420300 AP2 domain 1 (GST-tagged)
# Test: gcPBM binding intensity (ln(normalized median fluorescence intensity)); higher = stronger DNA binding
# In short: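 GST-tagged P. falciparum DNA-binding domains produced in E. coli were incubated for 1 h on an Agilent 4 × 180k array of primer-extended double-stranded 36-bp intergenic genomic probes with negative controls. Binding intensity is the highest Masliner-normalised natural-log median intensity across replicate spots of either probe orientation, with bound protein detected by Alexa488 anti-GST antibody at 488 nm.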
row,Sequence,gcPBM binding intensity (ln)
1,ATACAACAGATATATACACACATATAACAATAATAA [CACACA_site7560],9.93
2,AAGGATATAACATACACACACACACCCATATATATA [CACACA_site4142],10.3
3,AAAAGGTATGTTATACATAGATATGCACATATATGT [TGCATGCA_negctrl_site96],9.29
4,AGAATGGTTTATAAAGGTACGTAATTTTTAATTTTA [XGTACX_site383],9.06
5,TAAAAAAGTTATATTACACACTTTATTGGTTAACTT [CACACA_site653],9.35
6,AATATAAATAAAAACACACACAATGGTACAGATATA [CACACA_site5930],10.1
7,AAATAATTTGTTGACACACACACACCCATACAGATA [CACACA_site5291],10.1
8,AAAAAAAAAAAAAACACACACACAATAGTATATAAA [CACACA_site957],9.94
9,CCATAAAACTATAATACACACATATAGATTAACATA [CACACA_site7849],9.7
10,TATATATTATTTAAAACACACAAAAAAAAAAATTAT [CACACA_site89],9.59
11,AAAAAATCAAAACACACACACACACTAGAAAAAAAA [CACACA_site4909],10.3
12,TACTCCTCAATATTATGTACATATAATAGTTATAAA [XGTACX_site8551],9.23
13,GAAATACCGGAAAGCAAACACACATTTTAAAACCAT [CACACA_site3861],9.68
14,AGTATACACAGACACACACACACATATATATATATA [CACACA_site8510],10.2
15,AAAAAAAATTCACACTGTACAAAAGCATAAATAAAC [XGTACX_site5408],9.75
16,AAAACAAACGGACACACACACATATATATATATATA [CACACA_site5924],9.97
17,CTATAAATGAATGTTTGTACTTAATAATAAAAGAAA [XGTACX_site3170],9.06
18,AAAAAAAAAAAAAAAAGTACGTATCAAAGCATCAAA [XGTACX_site880],9.42
19,AAGACACAAAAACACACACACATACATACATACATA [CACACA_site454],9.91
20,AGAAATTATAAATACCTACACACTTATCAAAATAAA [CACACA_site2264],9.55
21,TAAATAAATTTATACACACACACACGGATATAAATA [CACACA_site6532],10.1
22,ACATCAAGAATTATTAAGAATACGGATAGATAAAAT [GTGCAC_negctrl_site261],9.4
23,TAATATATGTTATATACACACATATAAATATAAATA [CACACA_site6339],9.2

row,Sequence,gcPBM binding intensity (ln)
1,AACAATATATTGAATAGTACATATATATAAACATAT [XGTACX_site2811],9.46
2,AAAAAAAAAAAAAAGACACACATATATATATATATA [CACACA_site633],9.15
3,TACCAAAATAGACACACACACAAAATATGTAAATAT [CACACA_site6963],10.2
4,TATATATATAAATACACACACACACCCCAAAGCGTA [CACACA_site4211],10.1
5,AATATAAGGATATATACACACATAAATACATACATA [CACACA_site7859],9.89
6,ATAATGAAAACAAGCACACATACATAAAATAAAATA [CACACA_site3257],9.86
7,AATATATAAACATATACACACAAAAACATATATATA [CACACA_site4855],10
8,AAAAACAACACAGATAAATTAACACACACACACATA [XGTACX_negctrl_site588],10.2
9,TATATATATATACCTTGTACTTACATTCGCATATAA [XGTACX_site2466],9.32
10,AGTATAAATAAATCATAAACATATATATATATATAT [GTGCAC_negctrl_site356],9.2
11,AAAAAAAAAAAAAAAAAAAAAAATATATATATATAT [XGTACX_negctrl_site33],9.26
12,AACTATAAAAATTTTACACACTGTTTTTAAATAATG [CACACA_site5928],9.4
13,TGTTTGTAATTATGTATGCACTTTTTTGTATGTGTG [GTGCAC_site9668],9.58
14,ACTTGTAAGAAACACACACACACACCGATATATATA [CACACA_site4594],10.4
15,AATATATATAAATAAACACACACAAATATAATAAAA [CACACA_site9176],10.2
16,AGTATACATATATATACACACACACCGATATATATA [CACACA_site8357],10.1
17,AAAATACACGCATACACACACACACGCGCACATATA [CACACA_site6448],10.3
18,AATTAACAAAGACACACACACACACGCACAAAAAAA [CACACA_site6388],10.2
19,CAATCAAATAGACACACACACACCTAAACATAAAAG [CACACA_site7322],10.1
20,TTTACTTTCCCAAGTTGTACTGCTTCTAAGCTTTTT [XGTACX_site2708],9.21
21,AAGAAAAACTAAAGAGTTCTGTTCATATCTCTTTGG [TGCATGCA_negctrl_site549],8.99
22,TTTTCATTAAGATACTTATAATAGTTTATTAGTAAA [CACACA_negctrl_site586],8.77
23,TATATATATAGACACACACACATATAAATAAATAAA [CACACA_site444],10.1
